Source: PubChem
The list is not random: actives were taken first. Their share in the collection is about 13%.
FMDV antiviral: antivirals against foot and mouth disease virus; Potency, µM (titrated, usually from 57.9 µM), actives largely listed as inhibitors; 410,000 compounds, 1.2% hits; FMDV antiviral cell-based qHTS; AID 1159524; calls by dose curve; tested in HEK293T cells; note: read-out not given here; nearly all actives have a fitted effect of over 45% in size
LASV entry inh: blocks Lassa virus binding to or entry into cells. AID 540256. 300,000 compounds, 1.2% hits. Potency, µM (top dose mostly 37.9 µM), actives largely listed as inhibitors. Lassa virus pseudotype entry inhibition, cell reporter; calls by dose curve; tested in HEK293 cells; note: nearly all actives have a fitted effect of over 50% in size
MARV entry inh: blocks Marburg virus binding to or entry into cells. Marburg virus pseudotyped entry inhibition, cell reporter. Potency, µM (doses to about 37.8 µM), hits mostly inhibitors. 300,000 compounds, 1.8% hits; calls by dose curve; tested in HEK293 cells
Shiga toxin inh: inhibitors of Shiga toxin in Vero cells; 290,000 compounds, 9.2% hits; inhibition, % at 38.7 µM; AID 2315; Vero cells, Shiga toxin protein synthesis inhibition reporter; in the data active = inhibition mostly above about 28%, no sharp cut-off; inactive = mostly below about 43%
HCV inh: HCV inhibition | Huh7.5.1 HCVcc-Cre infection, luciferase reporter, 44 h | Potency, µM (top dose mostly 41.8 µM), usual class: inhibitors | 340,000 compounds, 3.4% hits | AID 651820; active = well fitted inhibition curve with a large enough effect; inconclusive = small, poorly fitted or top-dose-only effect, or another doubt; inactive = no such curve, though single readings can be large or run the other way
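1,000 cells/well; 4 h culture; + compound; + HCVcc-Cre (~0.5 moi); 44 h; luciferase substrate, RT 15 min; read 15 sec.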
CHX counter: counter-screen for Shiga toxin inhibitors: cycloheximide protein synthesis inhibition | cell reporter, cycloheximide protein synthesis inhibition counterscreen | max response, % | 300,000 compounds, 12% hits | AID 2314; in the data active = max response mostly above about 13%, no sharp cut-off; inactive = mostly below about 14%; note: read at 38.3 µM for the half of the compounds with a filed dose
Each line names hits and unclear results; the compound was inactive in the other large screens.

COc1ccc2cc3c(N)c(C(=O)NCc4ccco4)sc3nc2c1	MARV entry inh inconclusive, Shiga toxin inh 41.7, HCV inh inconclusive
CCc1ccc(NC(=O)CSc2nncn2-c2cccnc2)cc1	LASV entry inh inconclusive, MARV entry inh inconclusive, Shiga toxin inh 151, CHX counter 32
Cc1ccccc1CSCCNC(=O)COc1ccc(Cl)cc1	none
O=C(C1CCN(c2nc(-c3ccccc3)nc3c2CCC3)CC1)N1CCCC1	HCV inh 11.2µM (no result: LASV entry inh, MARV entry inh, Shiga toxin inh, CHX counter)
N#Cc1ccc(-c2cn3c(n2)SCC3)cc1	Shiga toxin inh 64, CHX counter 36 (no result: LASV entry inh, MARV entry inh)
NNCc1cccc(O)c1	Shiga toxin inh 102, CHX counter 35 (no result: LASV entry inh)
Cc1ccccc1-c1ccc2c(c1)CNCc1cnnn1-2	none (no result: LASV entry inh, MARV entry inh, Shiga toxin inh, HCV inh, CHX counter)
Cc1ccc(NC(=O)Cn2c(=O)ccc3cc(S(=O)(=O)N4CCC(C)CC4)ccc32)c(C)c1	LASV entry inh inconclusive (no result: MARV entry inh, Shiga toxin inh, HCV inh, CHX counter)
Cc1ccc(/C=C/c2onc(C)c2S(=O)(=O)N2CCC(C(=O)N3CCN(C)CC3)CC2)cc1	HCV inh inconclusive (no result: LASV entry inh, MARV entry inh)
O=C(Nc1ccc(F)cc1)N(CCCN1CCOCC1)Cc1cc2cc3c(cc2[nH]c1=O)OCCO3	CHX counter 37
CCCCOc1c(Br)cc(CNCCCN2CCOCC2)cc1OC	LASV entry inh inconclusive, MARV entry inh inconclusive, HCV inh 4µM
CCCCOc1cc(C(=O)NCCN(CC)CC)c2ccccc2n1	LASV entry inh 13µM, MARV entry inh 10.3µM
Cc1ccc(-c2nnc(Nc3cccc(O)c3)c3ccccc23)cc1S(=O)(=O)N1CCCCC1	LASV entry inh inconclusive (no result: MARV entry inh, Shiga toxin inh, HCV inh, CHX counter)
Cc1ccc(Cl)cc1NC(=O)c1cc(NC(=O)C2CCCCC2C(=O)O)ccc1N1CCOCC1 (stereo unspecified)	LASV entry inh 10µM
N#Cc1ccc2c(c1)nc1ccccn12	none
COc1ccc(C(=O)N/N=C(\C)c2ccc3c(c2)C2C=CCC2C(c2ccccc2)N3)cc1 (stereo unspecified)	LASV entry inh inconclusive, CHX counter 20.2
Cc1ccc(C(=O)O/N=C(\N)c2cccc([N+](=O)[O-])c2)cc1	LASV entry inh inconclusive, Shiga toxin inh 68.9, CHX counter 38.6
CC(=O)NCCNc1nc2cc(-c3ccc(C)cc3)sc2c(=O)n1C	none (no result: LASV entry inh, MARV entry inh, Shiga toxin inh, HCV inh, CHX counter)
NC(=O)CSc1nc2c(c(=O)n1-c1ccccc1)C1(CCCCC1)Cc1ccccc1-2	FMDV antiviral 20µM, LASV entry inh inconclusive, MARV entry inh inconclusive
CCOc1ccc2c(c1)c1nnc(SCC(=O)N3CCCCC3C)nc1n2C (stereo unspecified)	FMDV antiviral inconclusive
COc1ccc(CN(C(=O)COc2ccccc2OC)C2CCS(=O)(=O)C2)cc1 (stereo unspecified)	none (no result: MARV entry inh, Shiga toxin inh, HCV inh, CHX counter)
CCOC(=O)C1(Cc2cccc(Cl)c2)CCCN(C(=O)c2ccco2)C1 (stereo unspecified)	Shiga toxin inh 64 (no result: LASV entry inh, MARV entry inh)
COc1cccc(/C=N/N2CCOCC2)c1O	MARV entry inh inconclusive, Shiga toxin inh active, CHX counter 24
Cc1ccc(C(=O)N/N=C/c2c(O)ccc3ccccc23)cn1	HCV inh 4.5µM (no result: LASV entry inh, MARV entry inh)
NC(=O)c1cccc2ccccc12	none
O=[N+]([O-])c1cc(/C=N/OCc2c(Cl)cccc2Cl)ccc1N1CCOCC1	LASV entry inh inconclusive, HCV inh inconclusive, CHX counter 18.7
COc1cc(NC(=O)c2noc3c2CCCC3)c(OC)cc1Cl	none
COc1ccc(CNC(=O)CN(Cc2ccccc2)S(=O)(=O)c2ccc(Cl)cc2)cc1	FMDV antiviral inconclusive, HCV inh 10µM
Cc1ccc(NC(=O)Nc2nnc(-c3ccncc3)s2)cc1C	FMDV antiviral inconclusive, HCV inh inconclusive (no result: LASV entry inh, MARV entry inh)
O=C(COC(=O)c1ccc([N+](=O)[O-])o1)NC1CCCCC1	MARV entry inh inconclusive (no result: Shiga toxin inh, CHX counter)
Cc1cc(Nc2ccc(C)c(Cl)c2)nc(N2CCOCC2)n1	LASV entry inh inconclusive, MARV entry inh inconclusive, HCV inh inconclusive, CHX counter 7.5
COC(=O)c1ccc(-n2ccnc2)cc1	none
CCOC(=O)c1nn(-c2ccc3c(c2)OCCO3)cc1O	MARV entry inh inconclusive, Shiga toxin inh 84, CHX counter 40 (no result: LASV entry inh)
CC(=O)Nc1nc2c(C)c(Cl)ccc2s1	none (no result: LASV entry inh, MARV entry inh)
Cc1ccsc1/C=N/NC(=O)CO	none (no result: LASV entry inh, MARV entry inh)
O=C(CCC(=O)Nc1ccccc1Cl)NNC(=O)NC1CCCCC1	none (no result: HCV inh)
O=C(CNS(=O)(=O)c1ccc2ccccc2c1)OCc1nnc(-c2ccccc2)o1	CHX counter 31.7
Cc1ccc(NS(=O)(=O)c2ccc3c(c2)NC(=O)CO3)c(C)c1	none (no result: LASV entry inh, MARV entry inh)
COc1ccc(OCCOC(=O)C(C)NS(=O)(=O)c2ccc(NC(C)=O)cc2)cc1 (stereo unspecified)	none (no result: LASV entry inh, MARV entry inh, Shiga toxin inh, CHX counter)
Cc1cccc(Nc2nc(N)c([N+](=O)[O-])c(N3CCC(C)CC3)n2)c1	FMDV antiviral 25µM, LASV entry inh inconclusive, MARV entry inh inconclusive, HCV inh inconclusive
COc1ccc(-n2ncc3c(N4CCN(c5cccc(C)c5)C(C)C4)ncnc32)cc1 (stereo unspecified)	FMDV antiviral 20µM, LASV entry inh inconclusive (no result: MARV entry inh, Shiga toxin inh, HCV inh, CHX counter)
COc1ccc(NC(=O)c2cc(F)cc(F)c2)cc1Cl	Shiga toxin inh 82, HCV inh inconclusive, CHX counter 27
COc1ccccc1/C=N/NC(=O)c1cccc(NC(=O)c2ccccc2C)c1	none
Cn1cnnc1SCC(=O)Nc1ccc(OCc2ccccc2)cc1	Shiga toxin inh 90, CHX counter 48
CC(C)(C)N=C1NN=C(c2ccc(Cl)cc2)CS1	Shiga toxin inh 91, HCV inh 10µM, CHX counter 70 (no result: LASV entry inh, MARV entry inh)
COc1ccc(-c2cc3nc(NCC4CCCCC4)n(C)c(=O)c3s2)cc1OC	none (no result: LASV entry inh, MARV entry inh, Shiga toxin inh, HCV inh, CHX counter)
C=CCn1cn[nH]c1=S	MARV entry inh inconclusive
COc1ccc(CCN=C(NS(=O)(=O)c2ccc(Cl)cc2)c2ccccc2)cc1	LASV entry inh inconclusive, MARV entry inh inconclusive, HCV inh inconclusive
O=C(NC(=S)Nc1cccc(NC(=O)c2ccccc2Cl)c1)c1cccs1	CHX counter 15.3
COc1ccccc1NC(=O)Cn1cnc2c(oc3ccccc32)c1=O	none (no result: LASV entry inh, MARV entry inh)
c1ccc(-n2ncc3c2ncn2cnnc32)cc1	none
CCNC(=S)NNC(=O)c1cc(C)on1	none
CN1CCN(c2nc(Nc3cccc(C(F)(F)F)c3)nc(N3CCOCC3)n2)CC1	LASV entry inh inconclusive, MARV entry inh 20.6µM, HCV inh inconclusive
COc1ccc(C(=O)c2cc([N+](=O)[O-])ccc2N2CCN(C)CC2)cc1	MARV entry inh 7.1µM, HCV inh inconclusive
O=C(NCC1CCC2(CCN(Cc3cccc4ncccc34)CC2)O1)c1ccccc1 (stereo unspecified)	none (no result: LASV entry inh, MARV entry inh, Shiga toxin inh, HCV inh, CHX counter)
Cn1nc(-c2ccccc2F)c2cc(C(=O)Nc3ccc4c(c3)OCCO4)sc21	LASV entry inh inconclusive, MARV entry inh inconclusive
Cc1cccc(N2CCN(Cc3nc(-c4cccc(Cl)c4)oc3C)CC2)n1	MARV entry inh 7.1µM, HCV inh inconclusive
